# Compound activity from PubChem.
# 4MU fluor – compound fluoresces in the 4-MU spectral region; compound autofluorescence, 340/450 nm, 4-MU equivalents; active compounds read high; max dye-equivalent concentration, M; AID 589; 59,000 tested, 11% active; in the data active means max dye-equivalent concentration above about 10 nM; inconclusive means mostly about 1.1 nM to 9.6 nM
#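 Compounds in 100 mM Tris, pH 8.0, incubated 15 min at room temperature, then fluorescence read at 340 nm excitation/450 nm emission. Signal converted to 4-MU dye-equivalent concentration using an on-plate six-point 4-MU standard curve.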
# USP2a inh – blocks human ubiquitin-specific protease USP2a; O75604; USP2a enzymatic assay, qHTS inhibition; Potency, µM (doses to about 38.3 µM), inactives show top-dose activity change, negative = inhibition, usual class: inhibitors; AID 927; 60,000 tested, 0.1% active; further: potency means the concentration at half of the fitted maximal effect; nearly all actives have a fitted effect of over 60% in size
# Target sequence (O75604 whole entry, looked up): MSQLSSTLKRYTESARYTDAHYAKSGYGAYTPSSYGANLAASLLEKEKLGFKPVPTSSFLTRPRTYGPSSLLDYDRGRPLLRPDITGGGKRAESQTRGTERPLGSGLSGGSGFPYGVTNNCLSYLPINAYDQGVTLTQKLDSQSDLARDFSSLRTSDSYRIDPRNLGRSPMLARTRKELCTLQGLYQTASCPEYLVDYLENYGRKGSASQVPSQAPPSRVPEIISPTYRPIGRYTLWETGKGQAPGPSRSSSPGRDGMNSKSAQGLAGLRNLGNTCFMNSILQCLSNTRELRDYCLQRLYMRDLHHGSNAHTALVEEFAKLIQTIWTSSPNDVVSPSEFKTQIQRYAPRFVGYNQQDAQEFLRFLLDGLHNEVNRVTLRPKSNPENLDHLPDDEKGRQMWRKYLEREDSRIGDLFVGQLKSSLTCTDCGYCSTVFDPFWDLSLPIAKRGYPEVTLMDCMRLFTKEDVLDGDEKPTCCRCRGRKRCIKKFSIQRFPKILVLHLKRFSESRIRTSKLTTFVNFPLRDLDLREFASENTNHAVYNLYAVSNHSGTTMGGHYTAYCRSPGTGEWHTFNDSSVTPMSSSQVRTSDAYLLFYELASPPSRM
#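 20 nM USP2 core + cpd, 30 min RT; add 20 nM Ub-PLA2/20 uM NBD C6-HPC; read Ex460/Em535 at 0 h and 2.5 h. Normalized to NEM; qHTS curve fit/classification.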
# AID923 – qHTS Assay for Allosteric/Competitive Inhibitors of Caspase-1: Spectroscopic Profiling in AFC Spectral Region; compound fluorescence, AFC spectral region (405/520 nm); Potency, µM (doses to about 57.5 µM), for inactives: at the top dose fluorescence increase, most hits filed as activators; 75,000 tested, 1.1% active; further: potency means the concentration at half of the fitted maximal effect; 0% is about no effect
#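 Titrations up to 57 uM read every 20 sec for 3 min (405/520 nm) with 50 nM caspase 1 and 5 uM Ac-WEHD-AFC, pH 7.5 HEPES buffer. Fluorescence-vs-time intercept gave baseline, scaled against on-plate AFC standard.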
# HSD17B inhib – inhibitors of human HSD17B10 dehydrogenase. Potency, µM (top dose mostly 57.1 µM), without a hit: at the highest dose activity change, negative = inhibition, usual class: inhibitors. AID 893. 75,000 tested, 7.6% active. Q99714. recombinant HSD17B10, NADH fluorescence kinetic;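 further: the protocol describes HADH2 (HSD17B10) and not the HSD17B4 of the title; potency means the concentration at half of the fitted maximal effect; on the % scale 0 is the no-effect control and ±100 the full control effect; nearly all actives have a fitted effect of over 70% in size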
#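 His-tagged E. coli-expressed HADH2 at 20 nM in 100 mM Tris-HCl pH 9.0 with 0.01 % Tween-20, preincubated 15 min with compound at room temperature. Reaction with 1 mM NAD+ and 90 uM beta-hydroxybutyryl coenzyme A; NADH fluorescence (360/450 nm) read kinetically over 4 min, last minus first point.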
# HADH2 inh – inhibitors of human HADH2 dehydrogenase | Q99714 | recombinant HADH2, NADH fluorescence, beta-hydroxybutyryl-CoA | Potency, µM (series often up to 57.1 µM), for the others: at the highest dose activity change, negative = inhibition, actives largely listed as inhibitors | 73,000 tested, 3.4% active; further: potency means the concentration at half of the fitted maximal effect; on the % scale 0 is the no-effect control and ±100 the full control effect; nearly all actives have a fitted effect of over 60% in size
#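 Buffer 100 mM Tris-HCl pH 9.0/0.01% Tween-20; HADH2 20 nM; NAD+ 1 mM; beta-hydroxybutyryl-CoA 90 uM (all final). 15 min cpd preincubation, RT.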
# A350 autofl – compounds fluorescent in Alexa 350 spectral region; Compound autofluorescence, 340/450 nm, Alexa 350 dye-equivalents; active compounds read high; max dye-equivalent concentration, M; 59,000 tested, 11% active; in the data active means max dye-equivalent concentration above about 10 nM; inconclusive means mostly about 1.1 nM to 9.6 nM
# * marks the source's active call; other numbers are inactive results; i = inactive; ? = inconclusive; / = not tested or not shown; [ ] = remark or other dose. A selection: hits, their analogues and other compounds. The true share with any hit is near 13%. Unless noted, the call rests on the fitted dose curve; in most records, active means well fitted curve in the direction sought with a large enough effect; inconclusive means small, poorly fitted or top-dose-only effect, or another doubt; inactive means no such curve, though single readings can be large; an effect the other way counts as inactive or inconclusive.
SMILES,4MU fluor,USP2a inh,AID923,HSD17B inhib,HADH2 inh,A350 autofl
Oc1c(C=NCc2ccncc2)sc2ccccc12,1.3e-08M*,/,/,/,/,1.7e-08M*
OCCN1CCN(C(c2cccs2)c2ccc3cccnc3c2O)CC1 (configuration not stated),i,30%,-1%,16µM*,3.2µM*,i
COc1ccc(CNc2ccc3cn[nH]c3c2)c(OC)c1OC,/,2%,2%,25µM*,-29%,/
CCOc1ccc(C2CC(c3ccc(Br)cc3)Nc3nc(N)nn32)cc1 (configuration not stated),2e-08M*,9%,0%,?,7%,1.7e-08M*
CCOC(=O)N1CCN(C(=O)CCSc2ccccc2)CC1,/,-2%,3%,0%,-4%,/
CCN(CC)CCCN1C(=O)c2oc3ccccc3c(=O)c2C1c1cccc(OC)c1OC (configuration not stated),1.2e-08M*,9%,4%,4%,10%,1.6e-08M*
OCCn1c(SC2CCCCC2)nc2ccccc21,i,1%,-2%,4%,3%,i
C/C(=C1/SC(=S)N(CCC(=O)O)C1=O)c1ccc(O)cc1,/,-12%,-4%,?,32µM*,/
COCCNC(=O)C(c1cccs1)N(C(=O)Cn1nnc2ccccc21)c1cccc(C)c1 (configuration not stated),i,8%,2%,6%,16%,?
O=C(Nc1ncnc2c1ncn2C1OC(COC(=O)c2ccccc2)C(F)C1O)c1ccccc1 (configuration not stated),i,27%,-1%,11%,8%,i
CCCC(=O)Nc1cc(-c2cn3cccnc3n2)ccc1OC,1.9e-07M*,6%,0%,32µM*,2%,1.8e-07M*
Cc1cccc(-n2ncc3c(NC4CCCCC4)ncnc32)c1,/,/,-4%,?,5%,/
Cc1ccc(-c2nc(C)sc2CC(=O)NCc2ccco2)cc1,1.3e-08M*,5%,3%,?,-9%,1.3e-08M*
CC1(C)Cc2c(sc3nc(SCC(=O)O)[nH]c(=O)c23)CO1,?,1%,1%,?,3%,?
O=C(NCCCc1ccccc1)c1ccccc1O,/,6%[7.66 µM],1%,25µM*,?,/
Cc1cc(C)c2[nH]c(=O)c(CN(CC3CCCO3)C(=O)C3CCCO3)cc2c1 (configuration not stated),1.4e-08M*,/,-1%,?,-22%,1.4e-08M*
CCOc1ccc(-c2nnc3ccc(SCc4ccc(C(=O)OC)o4)nn23)cc1,?,39%,0%,-17%,?,?
CCn1c(=O)c2cc(C(=O)Nc3cc(C)on3)sc2c2ccccc21,/,/,-2%,?,11%,/
Cc1nn2c3c(cnc2c1-c1ccc(Cl)cc1)C(=O)CC(c1ccco1)C3 (configuration not stated),2.1e-08M*,18%,5%,-7%,23%,1.9e-08M*
CC(C)(C)c1cc(C(c2cccnc2)N2CCN(CCO)CC2)cc(C(C)(C)C)c1O (configuration not stated),i,0%,-2%,-26%,6%,?
COc1ccc(COC(=O)N/N=C2/C[C@@H](O)[C@@H](O)[C@@H]3[C@@H]4C(=O)N(Cc5ccc6c(c5)OCO6)C(=O)[C@H]4CC[C@H]23)cc1,/,/,0%[11.5 µM],-1%[11.4 µM],6%[11.4 µM],/
CN(C)Cc1cc(Cl)c(O)c(CN(C)C)c1,i,/,5%[11.5 µM],0%[11.4 µM],0%[11.4 µM],i
CCOc1ccc(C2c3c(oc4cc(C)c(C)cc4c3=O)C(=O)N2CCCN2CCOCC2)cc1 (configuration not stated),/,/,-3%,3%,-2%,/
CO[C@H]1COC(=O)[C@H](C)NC(=O)C/C=C\[C@@H](C)[C@@H](NS(=O)(=O)c2ccc(C)cc2)COC(=O)[C@H](OCc2ccccc2)/C=C\[C@@H]1C,/,/,1%[11.5 µM],3%[11.4 µM],3%[11.4 µM],/
